The text below walks through data of PubChem BioAssay (EPA / NIEHS).

In general, AC50 refers to the concentration at which the activity in the assay is half-maximal.

Records with an inconclusive call do not appear. Calls of active or inactive are those of the source. Rule for the calls, unless noted: active = hit-call score of the fitted dose curve at least 0.9, where 1 is the maximum; inactive = score below 0.9.

Test [1] concerns the target Hepatocyte nuclear factor 3-beta (Homo sapiens) (UniProt Q9Y261). Put plainly: ATG_FoxA2_CIS: Attagene CIS-FACTORIAL HepG2 Assay for human Forkhead box A2 (FOXA2) (AID 2282942). As to conditions: HepG2 cis-reporter transcription factor activity, 24 h; actives raise or lower the signal. In outline: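 HepG2 transiently transfected with a multiplexed cis-promoter reporter library read endogenous FOXA2 activity. After 24 h compound exposure, reporter mRNA was quantified by RT-PCR, HpaI digestion and capillary electrophoresis. Bidirectional fit against DMSO.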

For test [2], the target named is Heat shock factor protein 1 (Homo sapiens) (UniProt Q00613). As to the kind of experiment: ATG_HSE_CIS: Attagene CIS-FACTORIAL HepG2 Assay for human Heat Shock Transcription Factor 1 (HSE) (AID 2282953). As to conditions: HepG2 HSE cis-reporter, Attagene RNA transcription; actives raise or lower the signal. The method, boiled down:
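Read-out: fluorescence of reporter-specific RT-PCR fragments separated by capillary electrophoresis. HepG2 carrying transfected cis-element reporter units; 24 h dosing; activity fitted in both directions relative to DMSO baseline.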

Test [3] in a line: ATG_RORE_CIS: Attagene CIS-FACTORIAL HepG2 Assay for human RAR-related Orphan Receptor Element (RORE) (AID 2282959). As to conditions: HepG2 Attagene cis-factorial RORE reporter, mRNA; actives raise or lower the signal. In outline: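 HepG2 cells carrying transiently transfected cis-regulated reporter units; RORE-driven reporter mRNA quantified 24 h post-dosing by RT-PCR, 6-FAM primer extension, HpaI digestion and capillary electrophoresis. Bidirectional fit versus DMSO.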

Test [4] can be described thus: ATG_Sox_CIS: Attagene CIS-FACTORIAL HepG2 Assay for human SRY-box transcription factor (SOX) (AID 2282960). As to conditions: HepG2 Attagene cis-factorial SOX reporter, mRNA; actives raise or lower the signal. The method, boiled down: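 HepG2 cells transiently transfected with multiple cis-regulated reporter units, then dosed for 24 h. Reporter mRNA quantified by RT-PCR, fluorescent labelling, HpaI digestion and capillary electrophoresis; bidirectional fit versus DMSO.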

Test [5] concerns the target Transcription factor Sp1 (Homo sapiens) (UniProt P08047). As to the kind of experiment: ATG_Sp1_CIS: Attagene CIS-FACTORIAL HepG2 Assay for human Specificity Protein 1 (Sp1) (AID 2282961). As to conditions: HepG2 Sp1 cis-reporter transcription, actives raise or lower the signal. The method, boiled down:
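HepG2 cells transiently transfected with multiplexed cis-regulated reporter constructs, chemical exposure 24 h. Reporter mRNA quantified by RT-PCR with capillary electrophoresis; bidirectional fit relative to DMSO.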

The nature of test [6]: ATG_SREBP_CIS: Attagene CIS-FACTORIAL HepG2 Assay for human Sterol Regulatory Element Binding (SREBP) (AID 2282962). As to conditions: HepG2 Attagene cis-factorial SREBP reporter, mRNA; actives raise or lower the signal. In outline: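 Endogenous factor activity is measured in HepG2 through multiplexed reporter units under cis-element control. Following a 24 h incubation, reporter transcripts are reverse-transcribed, PCR-amplified and sized by capillary electrophoresis; activity is fitted in both directions relative to DMSO.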

Test [7] addresses Signal transducer and activator of transcription 3 (Homo sapiens) (UniProt P40763). As to the kind of experiment: ATG_STAT3_CIS: Attagene CIS-FACTORIAL HepG2 Assay for human Signal Transducer and Activator of Transcription 3 (STAT3) (AID 2282963). As to conditions: HepG2, Attagene cis-factorial STAT3 reporter transcription; actives raise or lower the signal. The method, boiled down: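 HepG2, MRTU-transfected, 24 h dosing. RNA → RT → PCR → FAM label → HpaI → CE. Bidirectional fit vs DMSO.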

Test [8] in a line: ATG_TA_CIS: Attagene CIS-FACTORIAL HepG2 Assay for human TA Basal Promoter (AID 2282964). As to conditions: HepG2 Attagene CIS-factorial TA basal promoter reporter; actives raise or lower the signal. In outline: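 Transfected HepG2, 24 h compound exposure; RNA → RT-PCR → FAM primer extension → HpaI cut → CE fluorescence. Gain/loss-of-signal fitted against DMSO negative control. Background-control readout.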

The nature of test [9]: ATG_TCF_b_cat_CIS: Attagene CIS-FACTORIAL HepG2 Assay for human T-Cell-Factor with beta-catenin (TCF/b-cat) (AID 2282965). As to conditions: HepG2 TCF/beta-catenin cis-reporter transcription, actives raise or lower the signal. In outline:
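HepG2 cells transiently transfected with multiple cis-promoter-regulated reporter transcription units, so endogenous transcription factor activity is measured. Reporter mRNA read 24 hours after dosing by RT-PCR, fluorescent labelling and capillary electrophoresis; bidirectional fitting against DMSO.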

Test [10] can be described thus: ATG_TAL_CIS: Attagene CIS-FACTORIAL HepG2 Assay for human TAL Basal Promoter (AID 2282966).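 Note: background control endpoint measuring basal TAL promoter reporter mRNA not a specific factor.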 As to conditions: HepG2 Attagene cis-factorial TAL promoter reporter; actives raise or lower the signal. In outline: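 Background-control endpoint: basal TAL promoter reporter transcripts in transiently transfected HepG2, measured 24 h after dosing. Read-out by RT-PCR with fluorescent primer extension and capillary electrophoresis; gain or loss of signal fitted relative to DMSO.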

Test [11] is described as follows: ATG_VDRE_CIS: Attagene CIS-FACTORIAL HepG2 Assay for human Vitamin D Receptor Element (VDRE) (AID 2282968). As to conditions: HepG2 VDRE cis-reporter transcription, actives raise or lower the signal. In outline:
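Steps: transfect HepG2 with multiple reporter transcription units; dose chemicals 24 h; isolate RNA; RT-PCR; label with 6-FAM primer extension; HpaI digest; capillary electrophoresis. Curves fitted both directions against DMSO.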

Test [12] deals with Transcriptional activator Myb (Homo sapiens) (UniProt P10242). As to the kind of experiment: ATG_Myb_CIS: Attagene CIS-FACTORIAL HepG2 Assay for human Myeloblastosis (Myb) Proto-Oncogene Transcription Factor (AID 2282986). As to conditions: HepG2 Attagene CIS-FACTORIAL Myb reporter transcription; actives raise or lower the signal. The method, boiled down: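 Transiently transfected HepG2 cells carrying a multiplexed cis-promoter reporter set report endogenous Myb activity after 24 h compound exposure. Reporter mRNA is read by RT-PCR with capillary electrophoresis of fluorescent products, fitted bidirectionally against DMSO.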
Transcriptional activator Myb (Homo sapiens), sequence (P10242 whole entry, looked up): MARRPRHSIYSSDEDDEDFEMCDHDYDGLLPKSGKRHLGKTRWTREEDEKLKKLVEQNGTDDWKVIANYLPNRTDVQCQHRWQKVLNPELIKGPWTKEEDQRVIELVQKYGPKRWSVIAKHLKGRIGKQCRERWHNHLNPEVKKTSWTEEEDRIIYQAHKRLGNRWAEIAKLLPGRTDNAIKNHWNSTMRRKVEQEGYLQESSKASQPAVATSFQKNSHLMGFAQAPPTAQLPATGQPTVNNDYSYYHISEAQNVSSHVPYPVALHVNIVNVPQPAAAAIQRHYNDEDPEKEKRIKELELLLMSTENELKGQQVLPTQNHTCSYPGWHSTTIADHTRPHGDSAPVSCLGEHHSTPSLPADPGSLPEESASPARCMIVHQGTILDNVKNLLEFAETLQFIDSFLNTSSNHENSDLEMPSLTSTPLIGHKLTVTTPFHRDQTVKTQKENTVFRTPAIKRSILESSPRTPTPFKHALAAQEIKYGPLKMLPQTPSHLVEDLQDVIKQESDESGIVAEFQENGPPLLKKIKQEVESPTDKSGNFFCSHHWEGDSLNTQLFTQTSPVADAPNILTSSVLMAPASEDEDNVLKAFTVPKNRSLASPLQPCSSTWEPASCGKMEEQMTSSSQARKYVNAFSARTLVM

Test [13] deals with Nuclear respiratory factor 1 (Homo sapiens) (UniProt Q16656). Put plainly: ATG_NRF1_CIS: Attagene CIS-FACTORIAL HepG2 Assay for human Nuclear Respiratory Factor 1 (NRF1) Orphan Gene (AID 2282987). As to conditions: HepG2 NRF1 cis-element reporter, Attagene multiplex; actives raise or lower the signal. The method, boiled down:
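HepG2 cells transiently transfected with multiple cis-regulated reporter units, exposed 24 h. Reporter mRNAs measured by RT-PCR, fluorescent labelling, HpaI digestion and capillary electrophoresis; bidirectional fitting against DMSO.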

Test [14] can be described thus: ATG_NFI_CIS: Attagene CIS-FACTORIAL HepG2 Assay for human Nuclear Factor I (NFI) (AID 2282989). As to conditions: HepG2 cis-regulatory reporter, NFI response element transcription; actives raise or lower the signal. The method, boiled down: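 Read-out: reporter mRNA via RT-PCR plus capillary electrophoresis with fluorescence detection. Transiently transfected HepG2 (endogenous TF activity on cis promoters), 24 h compound exposure; gain or loss of signal fitted against DMSO.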

The target in test [15] is Myc proto-oncogene protein (Homo sapiens) (UniProt P01106). Put plainly: ATG_Myc_CIS: Attagene CIS-FACTORIAL HepG2 Assay for human Myelocytomatosis (Myc) Proto-Oncogene Transcription Factor (AID 2282990). As to conditions: HepG2, Attagene cis-reporter transcription factor activity; actives raise or lower the signal. In outline:
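HepG2 cells transiently transfected with multiple cis-promoter-driven reporter transcription units, so endogenous TF activity is read. After 24 h compound exposure, reporter mRNA was quantified by RT-PCR, 6-FAM labelling, HpaI digestion and capillary electrophoresis; bidirectional fit versus DMSO.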

Test [16] in a line: ATG_NRF2_ARE_CIS: Attagene CIS-FACTORIAL HepG2 Assay for human Nuclear Factor Erythroid 2 Related Factor 2 (NFR2) response to Antioxidant Response Elements (ARE) (AID 2282992).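 For AC50: reporter mRNA level measured by RT-PCR and capillary electrophoresis fluorescence.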 As to conditions: HepG2 Attagene ARE/NRF2 reporter, transcription factor activity; actives raise or lower the signal. In outline: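 Endogenous transcription factor activity in human liver HepG2 cells is tracked via a cis-element-driven reporter within a multiplexed set. mRNA induction is read by RT-PCR and capillary electrophoresis after 24 h, with DMSO as baseline.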

Test [17] is described as follows: ATG_Oct_MLP_CIS: Attagene CIS-FACTORIAL HepG2 Assay for human Octamer-Binding Transcription Factor (Oct) (AID 2282993). As to conditions: HepG2 Attagene cis-factorial Oct reporter, mRNA; actives raise or lower the signal. The method, boiled down: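 Read-out: reporter mRNA via RT-PCR plus capillary electrophoresis of 6-FAM-labelled fragments. Transiently transfected HepG2, 24 h exposure, endogenous TF activity on cis elements. Gain or loss of signal fitted relative to DMSO.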

In test [18] the target is Cellular tumor antigen p53 (Homo sapiens) (UniProt P04637). Put plainly: ATG_p53_CIS: Attagene CIS-FACTORIAL HepG2 Assay for human p53 Transcription Factor (AID 2282994). As to conditions: HepG2 p53 cis-element reporter, Attagene mRNA; actives raise or lower the signal. In outline: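 Steps: transfect HepG2 with multiplexed cis reporter constructs; dose chemicals 24 h; extract RNA, reverse-transcribe, PCR-amplify reporter sequences; FAM-label, HpaI-digest, resolve fragments by CE. Activity fitted both directions relative to DMSO.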
Cellular tumor antigen p53 (Homo sapiens), sequence (P04637 whole entry, looked up, the tested form may be a part): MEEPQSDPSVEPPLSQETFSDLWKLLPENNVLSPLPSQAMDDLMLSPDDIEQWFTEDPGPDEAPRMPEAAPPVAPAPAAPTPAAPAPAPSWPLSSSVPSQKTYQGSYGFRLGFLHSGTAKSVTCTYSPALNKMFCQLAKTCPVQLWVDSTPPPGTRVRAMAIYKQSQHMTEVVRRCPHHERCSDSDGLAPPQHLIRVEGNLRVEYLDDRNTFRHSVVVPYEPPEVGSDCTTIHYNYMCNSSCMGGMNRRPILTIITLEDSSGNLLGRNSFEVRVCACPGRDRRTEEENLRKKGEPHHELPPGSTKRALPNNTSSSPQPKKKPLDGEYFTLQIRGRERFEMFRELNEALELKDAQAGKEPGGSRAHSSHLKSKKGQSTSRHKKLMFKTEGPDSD

Test [19] addresses Nuclear receptor subfamily 1 group I member 2 (Homo sapiens) (UniProt O75469). As to the kind of experiment: ATG_PXR_TRANS: Attagene TRANS-FACTORIAL HepG2 Assay for human Pregnane X Receptor (PXR) (AID 2283008; active = hit-call score of the fitted dose curve at least 0.9, where 1 is the maximum). In outline: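 HepG2 transfected (FuGene 6) with GAL4-UAS reporter units + PXR-Gal4 chimera; dosed 24 h. Total RNA → oligo(dT) RT → PCR → 6-FAM primer extension → HpaI cut → CE. Gain-of-signal vs DMSO.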

A short description of test [20]: ATG_XTT_Cytotoxicity: Cytotoxicity Assessment in the Attagene TRANS-FACTORIAL HepG2 Assay (AID 2283584; active = hit-call score of the fitted dose curve at least 0.9, where 1 is the maximum). In outline:
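Viability endpoint from XTT after 24 h chemical exposure of reporter-transfected human HepG2 liver cells; signal loss fitted relative to DMSO negative control.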

Signal transducer and activator of transcription 3 (Homo sapiens), sequence (P40763 whole entry, looked up): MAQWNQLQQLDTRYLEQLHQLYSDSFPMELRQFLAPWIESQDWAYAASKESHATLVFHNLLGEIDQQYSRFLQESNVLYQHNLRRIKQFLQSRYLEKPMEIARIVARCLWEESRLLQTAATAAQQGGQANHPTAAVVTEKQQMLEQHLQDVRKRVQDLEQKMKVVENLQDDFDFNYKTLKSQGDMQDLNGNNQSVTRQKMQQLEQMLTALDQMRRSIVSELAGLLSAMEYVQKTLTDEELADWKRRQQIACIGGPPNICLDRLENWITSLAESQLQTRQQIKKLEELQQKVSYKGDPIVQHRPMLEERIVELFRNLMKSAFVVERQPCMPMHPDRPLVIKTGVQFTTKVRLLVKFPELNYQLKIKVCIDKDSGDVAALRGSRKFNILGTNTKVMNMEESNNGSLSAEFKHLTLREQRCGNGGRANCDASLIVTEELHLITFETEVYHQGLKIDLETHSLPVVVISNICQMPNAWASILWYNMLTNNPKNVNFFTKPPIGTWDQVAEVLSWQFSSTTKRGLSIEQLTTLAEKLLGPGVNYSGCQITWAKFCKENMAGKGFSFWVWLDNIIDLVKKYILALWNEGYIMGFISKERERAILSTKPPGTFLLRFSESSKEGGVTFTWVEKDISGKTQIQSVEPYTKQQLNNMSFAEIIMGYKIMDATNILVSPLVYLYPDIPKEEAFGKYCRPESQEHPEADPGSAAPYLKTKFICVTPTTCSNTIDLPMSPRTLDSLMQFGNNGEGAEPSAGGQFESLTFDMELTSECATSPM
Transcription factor Sp1 (Homo sapiens), sequence (P08047 whole entry, looked up): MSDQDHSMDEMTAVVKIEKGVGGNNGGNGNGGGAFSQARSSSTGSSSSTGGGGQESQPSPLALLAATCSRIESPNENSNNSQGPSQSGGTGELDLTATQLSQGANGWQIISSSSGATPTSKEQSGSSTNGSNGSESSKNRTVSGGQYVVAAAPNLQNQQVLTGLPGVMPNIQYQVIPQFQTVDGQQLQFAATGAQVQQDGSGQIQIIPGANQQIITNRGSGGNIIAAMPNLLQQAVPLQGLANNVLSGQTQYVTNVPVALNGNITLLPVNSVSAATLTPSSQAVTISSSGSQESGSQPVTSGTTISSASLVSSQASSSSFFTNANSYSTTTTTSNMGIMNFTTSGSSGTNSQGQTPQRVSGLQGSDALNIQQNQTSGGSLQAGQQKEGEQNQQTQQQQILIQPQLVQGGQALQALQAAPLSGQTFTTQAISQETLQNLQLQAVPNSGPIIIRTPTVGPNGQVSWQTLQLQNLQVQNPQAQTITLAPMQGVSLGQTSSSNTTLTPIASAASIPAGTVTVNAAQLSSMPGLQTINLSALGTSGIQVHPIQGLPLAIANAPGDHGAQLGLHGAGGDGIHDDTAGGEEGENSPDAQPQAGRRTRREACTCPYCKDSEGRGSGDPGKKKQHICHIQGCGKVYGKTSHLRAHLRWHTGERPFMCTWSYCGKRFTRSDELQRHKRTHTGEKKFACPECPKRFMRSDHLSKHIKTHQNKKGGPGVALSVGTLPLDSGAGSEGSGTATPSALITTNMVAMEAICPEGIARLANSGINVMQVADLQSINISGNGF
Myc proto-oncogene protein (Homo sapiens), sequence (P01106 whole entry, looked up): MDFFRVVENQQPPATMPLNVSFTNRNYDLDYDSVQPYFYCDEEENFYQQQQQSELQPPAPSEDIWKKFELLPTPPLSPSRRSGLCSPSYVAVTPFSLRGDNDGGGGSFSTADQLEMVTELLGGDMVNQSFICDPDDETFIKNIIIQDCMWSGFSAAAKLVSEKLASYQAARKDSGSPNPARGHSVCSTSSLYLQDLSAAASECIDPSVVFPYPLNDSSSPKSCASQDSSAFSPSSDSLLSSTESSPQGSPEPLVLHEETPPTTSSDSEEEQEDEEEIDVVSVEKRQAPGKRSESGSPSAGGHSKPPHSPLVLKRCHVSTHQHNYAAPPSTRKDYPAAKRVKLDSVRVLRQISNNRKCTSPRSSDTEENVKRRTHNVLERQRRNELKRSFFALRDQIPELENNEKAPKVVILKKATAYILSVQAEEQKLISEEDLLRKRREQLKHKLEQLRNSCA
Heat shock factor protein 1 (Homo sapiens), sequence (Q00613 whole entry, looked up, the tested form may be a part): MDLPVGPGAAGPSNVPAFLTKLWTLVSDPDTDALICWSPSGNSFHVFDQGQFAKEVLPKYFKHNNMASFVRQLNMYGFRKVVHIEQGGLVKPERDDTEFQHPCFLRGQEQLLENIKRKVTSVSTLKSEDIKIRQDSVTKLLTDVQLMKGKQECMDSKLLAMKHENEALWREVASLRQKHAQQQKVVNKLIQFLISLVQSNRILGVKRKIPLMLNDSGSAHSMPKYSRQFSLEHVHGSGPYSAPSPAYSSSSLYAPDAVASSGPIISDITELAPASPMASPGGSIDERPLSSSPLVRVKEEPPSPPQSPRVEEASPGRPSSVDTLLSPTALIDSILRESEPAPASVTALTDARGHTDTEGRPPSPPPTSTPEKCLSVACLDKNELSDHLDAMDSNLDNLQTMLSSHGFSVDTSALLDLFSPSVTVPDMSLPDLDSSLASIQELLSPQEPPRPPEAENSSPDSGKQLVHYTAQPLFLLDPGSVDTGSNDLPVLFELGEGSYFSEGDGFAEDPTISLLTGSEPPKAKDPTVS
Nuclear receptor subfamily 1 group I member 2 (Homo sapiens), sequence (O75469 whole entry, looked up, the tested form may be a part): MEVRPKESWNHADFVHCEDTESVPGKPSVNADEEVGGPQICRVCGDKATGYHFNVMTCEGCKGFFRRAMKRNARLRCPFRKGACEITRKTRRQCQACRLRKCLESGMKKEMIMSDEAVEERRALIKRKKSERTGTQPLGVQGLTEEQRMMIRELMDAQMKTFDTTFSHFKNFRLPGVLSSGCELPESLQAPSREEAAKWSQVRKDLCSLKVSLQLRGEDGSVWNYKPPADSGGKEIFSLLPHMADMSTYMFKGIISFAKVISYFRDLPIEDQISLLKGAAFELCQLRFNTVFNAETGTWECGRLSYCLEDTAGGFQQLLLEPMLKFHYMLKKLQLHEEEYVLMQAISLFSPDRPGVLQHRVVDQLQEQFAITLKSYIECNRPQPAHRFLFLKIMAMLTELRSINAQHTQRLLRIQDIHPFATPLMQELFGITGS
Nuclear respiratory factor 1 (Homo sapiens), sequence (Q16656 whole entry, looked up): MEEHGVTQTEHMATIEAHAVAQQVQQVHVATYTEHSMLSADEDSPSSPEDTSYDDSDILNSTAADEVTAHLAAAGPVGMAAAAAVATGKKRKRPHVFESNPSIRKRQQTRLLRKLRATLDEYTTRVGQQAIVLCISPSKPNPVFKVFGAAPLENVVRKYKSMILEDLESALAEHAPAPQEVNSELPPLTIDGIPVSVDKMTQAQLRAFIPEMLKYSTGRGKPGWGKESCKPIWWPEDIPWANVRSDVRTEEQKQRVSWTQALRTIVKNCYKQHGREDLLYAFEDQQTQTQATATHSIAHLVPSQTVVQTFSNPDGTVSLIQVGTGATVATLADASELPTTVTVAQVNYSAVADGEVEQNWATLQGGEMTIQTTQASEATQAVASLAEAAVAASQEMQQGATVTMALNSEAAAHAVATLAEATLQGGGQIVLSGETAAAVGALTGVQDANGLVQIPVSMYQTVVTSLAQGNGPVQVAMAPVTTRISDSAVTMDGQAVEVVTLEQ
Hepatocyte nuclear factor 3-beta (Homo sapiens), sequence (Q9Y261 whole entry, looked up): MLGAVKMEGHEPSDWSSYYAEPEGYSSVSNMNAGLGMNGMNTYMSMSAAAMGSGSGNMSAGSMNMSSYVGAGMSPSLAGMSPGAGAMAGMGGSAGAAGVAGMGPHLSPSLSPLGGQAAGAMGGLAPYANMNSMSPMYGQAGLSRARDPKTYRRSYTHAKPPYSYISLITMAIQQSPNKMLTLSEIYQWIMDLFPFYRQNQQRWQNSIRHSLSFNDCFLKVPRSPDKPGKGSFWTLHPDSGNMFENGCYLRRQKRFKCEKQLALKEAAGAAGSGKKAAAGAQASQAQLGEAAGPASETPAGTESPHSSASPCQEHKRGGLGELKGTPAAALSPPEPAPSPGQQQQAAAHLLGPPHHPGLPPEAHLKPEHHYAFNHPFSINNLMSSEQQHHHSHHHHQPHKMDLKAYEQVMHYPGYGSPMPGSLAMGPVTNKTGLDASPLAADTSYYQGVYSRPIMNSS

For `CC(=O)OC(C)(C)Cc1ccccc1`, the call in test [1], in test [2], in test [3], in test [4], in test [5] and in test [6] was inactive. For the same compound, the compound was called inactive in test [7], in test [8], in test [9], in test [10], in test [11] and in [12]. Also, the outcome in [13], in test [14], in [15], in test [16], in test [17] and in test [18] was inactive. For the same compound, the outcome in [19] and in [20] was inactive.
On to `CCCCCC[C@@H](O)C/C=C\CCCCCCCC(=O)O`, for which the AC50 in test [1] is 172 µM (active); in test [2] it was 187 µM (active); in [3], 100 µM (active); in [7] it was 160 µM (active); in test [9], 60.1 µM (active); in [12] it was 123 µM (active). Moreover, the AC50 in [13] was 139 µM (active); in [14], 153 µM (active); in test [16], 100 µM (active). The outcome in [4], in test [5], in [6], in test [8], in test [10] and in test [11] was inactive. The compound was classed as inactive in test [15], in test [17], in [18], in test [19] and in test [20].
For the compound `CC/C=C\CC/C=C/C(OCC)OCC`, the outcome in test [1], in [3], in test [5], in [6], in [7] and in test [8] was inactive. Moreover, the call in test [9], in [10], in test [12], in [13], in test [14] and in [15] was inactive. For the same compound, the compound was called inactive in [17] and in [19]. Further, the AC50 was 156 µM (active) in test [2], 147 µM (active) in test [4], 26.2 µM (active) in test [16] and 187 µM (active) in test [18].
Take `COc1cccc(OC)c1C(=O)O`: the compound was called inactive in [1], in test [2], in test [3], in [4], in test [5] and in test [6]. The call in test [7], in [8], in test [9], in test [10], in test [11] and in test [12] was inactive. Moreover, the compound was classed as inactive in test [13], in [14], in test [15], in test [16], in [17] and in test [18]. Besides, the compound was called inactive in test [20].
